Records with an inconclusive call do not appear. Entries that show only a call come without a potency. Calls of active or inactive are those of the source. Unless noted, calls come from the whole dose curve; as a rule, active = well fitted curve in the direction sought with a large enough effect in the repeat runs; inconclusive = weak or mixed curves; inactive = no such curve, though single readings can be large; an effect the other way counts as inactive or inconclusive.
Legend:
[1] = qHTS assay to identify small molecule agonists of the constitutive androstane receptor (CAR) signaling pathway - cell viability counter screen (AID 1224836); note: nearly all actives have a fitted effect of over 45% in size; note: potency is the fitted concentration of half-maximal effect
Outline: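 HepG2 cells stably carrying hCAR and a CYP2B6-2.2kb reporter; 15-concentration compounds plus PK11195 (final 0.75 uM), 23 hr at 37 C/5% CO2. Viability read by CellTiter-Fluor fluorescence.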

[2] = qHTS assay to identify small molecule antagonists of the constitutive androstane receptor (CAR) signaling pathway - cell viability counter screen (AID 1224837); note: nearly all actives have a fitted effect of over 45% in size
Outline: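 To flag cytotoxic false antagonists, HepG2 hCAR/CYP2B6-2.2kb cells were treated 23 hr with 15-concentration compound series and 50 nM CITCO at 37 C/5% CO2; CellTiter-Fluor fluorescence was the measured end point.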

[3] = biological target: Nuclear receptor subfamily 1 group I member 3 (Homo sapiens) (UniProt Q14994); assay: qHTS assay to identify small molecule antagonists of the constitutive androstane receptor (CAR) signaling pathway (AID 1224838);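 note: HepG2 cells stably expressing hCAR with CYP2B6 luciferase reporter stimulated by CITCO; nearly all actives have a fitted effect of over 40% in size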; note: potency is the fitted concentration of half-maximal effect
Outline: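 Human hepatoma HepG2 cells expressing hCAR and a CYP2B6 promoter (2.2 kb) luciferase construct; compound titration (15 points) with 50 nM CITCO final, 24 h at 37 C/5% CO2; luminescence via ONE-Glo after 30 min at room temperature.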

[4] = biological target: Nuclear receptor subfamily 1 group I member 3 (Homo sapiens) (UniProt Q14994); assay: qHTS assay to identify small molecule agonists of the constitutive androstane receptor (CAR) signaling pathway (AID 1224839); note: nearly all actives have a fitted effect of over 15% in size; note: potency is the fitted concentration of half-maximal effect;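 for activation: HepG2 cells stably carrying human CAR and a CYP2B6 luciferase reporter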
Outline: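 HepG2 cells stably co-transfected with hCAR and a CYP2B6-2.2kb luciferase reporter; compounds at 15 concentrations with 0.75 uM PK11195 present. After 24 hr at 37 C, luciferase read by ONE-Glo luminescence.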

[5] = qHTS assay to identify small molecule agonists of the hypoxia (HIF-1) signaling pathway - cell viability counter screen (AID 1224844; calls by dose curve; note: nearly all actives have a fitted effect of over 50% in size)
Outline: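 HRE-bla ME-180; 0.5% dFBS; cpd 17 h, 37C, 5% CO2; CellTiter-Glo lum., 30 min RT, post-FRET read, same wells.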

[6] = qHTS assay to identify small molecule agonists of H2AX (AID 1224845; active = well fitted activation curve with a large enough effect in the signal ratio in the repeat runs, not every such curve was filed as active; the % refers to the signal ratio)
Outline: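 Wild-type CHO-K1 cells plated overnight, then exposed 3 hr at 37C to compounds at 15 concentrations (0.76% DMSO). Lysed, then HTRF anti-pH2AX(S139)-cryptate/anti-H2AX-d2 detection after 24 hr at room temperature; emissions 665 and 620 nm.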

[7] = qHTS assay to identify small molecule agonists of the hypoxia (HIF-1) signaling pathway (AID 1224846; active = well fitted activation curve with a large enough effect in the signal ratio in the repeat runs, not every such curve was filed as active; the % refers to the signal ratio)
Outline: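 Reporter induction in HRE-bla ME-180 cells is taken as agonism: cells sit 5 hrs after plating, receive compounds or DMSO only, incubate 17 hrs at 37C under 5% CO2, and are loaded with CCF4-AM for beta-lactamase FRET measurement.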

[8] = qHTS RealTime-Glo MT Cell Viability Assay in HepG2 cells - 24 hour (AID 1224867); note: nearly all actives have a fitted effect of over 50% in size
Outline: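 qHTS, HepG2, 600 cells/well, RealTime-Glo (NanoLuc + prosubstrate) added with cells; 5 h preincubation; DMSO compound addition; 37 C; luminescence at 0/8/16/24/32/40 h.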

[9] = qHTS RealTime-Glo MT Cell Viability Assay in HEK293 cells - 32 hour (AID 1224868); note: nearly all actives have a fitted effect of over 50% in size; note: potency is the fitted concentration of half-maximal effect
Outline: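 Assay medium contained NanoLuc luciferase plus cell-permeant prosubstrate, added with HEK293 cells at 600 cells/well. After 5 h at 37 C/5% CO2 compounds were added; plates stayed at 37 C for 40 h with serial luminescence reads.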

[10] = A CellTox Green Cytotoxicity Assay to monitor cytotoxicity in HEK293 cells - 0 hour (AID 1224869); note: nearly all actives have a fitted effect of over 50% in size; note: potency is the fitted concentration of half-maximal effect
Outline: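 Tox21 screen in HEK293: membrane-impermeant cyanine dye fluoresces on binding dead-cell DNA; compound pinned 5 h post-seeding, plates held at 37 C, signal read repeatedly through 40 h.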

[11] = qHTS RealTime-Glo MT Cell Viability Assay in HepG2 cells - 40 hour (AID 1224870); note: nearly all actives have a fitted effect of over 50% in size
Outline: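 HepG2 cells mixed with RealTime-Glo MT reagents (NanoLuc plus cell-permeant prosubstrate) were seeded at 600 cells/well, incubated 5 h at 37 C/5% CO2, then pinned with compounds in DMSO; nonlytic luminescence tracked viability during 40 h treatment.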

[12] = biological target: Luciferin 4-monooxygenase (Photinus pyralis) (UniProt P08659); assay: qHTS assay to identify small molecule inhibitors of firefly luciferase (AID 1224835); note: nearly all actives have a fitted effect of over 25% in size; note: potency is the fitted concentration of half-maximal effect
Outline: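 Quantitative HTS format; KM concentrations of both substrates. Purified P. pyralis FLuc activity quantified from luminescence images.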

[13] = qHTS assay to identify small molecule antagonists of the estrogen related receptor signaling pathway with the pleiotropic PPARgamma coactivator (PGC) from Tox21 10K library - cell viability counter screen (AID 1224840; active = well fitted cell-killing curve with a large enough effect in the repeat runs, not every such curve was filed as active; note: nearly all actives have a fitted effect of over 40% in size; note: potency is the fitted concentration of half-maximal effect)
Outline: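 Seeded PGC/ERR cells (2,000/well, 6 h, 37 C/5% CO2) get compound by pin tool; 17.5 h incubation at 37 C; CellTiter-Fluor added, 30 min, fluorescence measured.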

[14] = qHTS assay to identify small molecule agonists of H2AX - cell viability counter screen (AID 1224847; calls by dose curve; note: nearly all actives have a fitted effect of over 30% in size; note: potency is the fitted concentration of half-maximal effect)
Outline: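 CHO-K1 cells plated overnight at 37C, then exposed 3 h at 37C to compounds at 15 concentrations (0.76% DMSO final). Viability by CellTiter-Glo luminescence after 30 min at room temperature.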

[15] = qHTS assay to identify small molecule antagonists of the estrogen related receptor signaling pathway with the pleiotropic PPARgamma coactivator (PGC) from Tox21 10K library (AID 1224841; call rule not given here; note: potency is the fitted concentration of half-maximal effect)
Outline: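 Test chemicals dissolved in DMSO were applied to pre-incubated (6 h) PGC/ERR cells at 2,000 cells/well for an 18 h, 37 C treatment; reporter luminescence was then read using One-Glo.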

[16] = qHTS assay to identify small molecule agonists of the estrogen related receptor signaling pathway with the pleiotropic PPARgamma coactivator (PGC) from Tox21 10K library (AID 1224842); note: nearly all actives have a fitted effect of over 15% in size
Outline: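 PGC/ERR reporter cells (NTP line) were seeded 2,000 per well, rested 6 h at 37 C/5% CO2, then pin-dosed with compounds in DMSO for 18 h at 37 C; luciferase read by One-Glo luminescence after 30 min at room temperature.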

[17] = biological target: Thyrotropin receptor (Homo sapiens) (UniProt P16473); assay: qHTS assay to identify small molecule agonists of the thyroid stimulating hormone receptor (TSHR) signaling pathway (AID 1224843; calls by dose curve; note: nearly all actives have a fitted effect of over 45% in size; note: potency is the fitted concentration of half-maximal effect)
Outline: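 Compounds are titrated over 15 concentrations, in triplicate, onto TSHR-HEK293 cells seeded at 800/well. Plates sit 30 min at room temperature before cAMP-d2 and anti-cAMP cryptate are added; signal is read after a further hour.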

[18] = qHTS assay to identify small molecule antagonists of the estrogen related receptor (ERR) signaling pathway from Tox21 library (AID 1224848); note: nearly all actives have a fitted effect of over 50% in size; note: potency is the fitted concentration of half-maximal effect
Outline: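 First, 2,000 ERR cells per well were plated and held 6 h at 37 C/5% CO2. Next, compounds in DMSO were pinned in and left 18 h at 37 C. Finally, ONE-Glo was added and luminescence read after 30 min at room temperature.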

[19] = qHTS assay to identify small molecule agonists of the estrogen related receptor (ERR) signaling pathway from Tox21 library (AID 1224849; calls by dose curve; note: nearly all actives have a fitted effect of over 15% in size); settings: ERR reporter cell line, ONE-Glo luciferase, 18 h; at 92.4 µM (top of the series) unless noted
Outline: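 Tox21 compounds tested for ERR agonism in an NTP reporter cell line: 18 h treatment at 37 C, then ONE-Glo luminescence.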

Chain of Nuclear receptor subfamily 1 group I member 3 (Homo sapiens) (Q14994 whole entry, looked up): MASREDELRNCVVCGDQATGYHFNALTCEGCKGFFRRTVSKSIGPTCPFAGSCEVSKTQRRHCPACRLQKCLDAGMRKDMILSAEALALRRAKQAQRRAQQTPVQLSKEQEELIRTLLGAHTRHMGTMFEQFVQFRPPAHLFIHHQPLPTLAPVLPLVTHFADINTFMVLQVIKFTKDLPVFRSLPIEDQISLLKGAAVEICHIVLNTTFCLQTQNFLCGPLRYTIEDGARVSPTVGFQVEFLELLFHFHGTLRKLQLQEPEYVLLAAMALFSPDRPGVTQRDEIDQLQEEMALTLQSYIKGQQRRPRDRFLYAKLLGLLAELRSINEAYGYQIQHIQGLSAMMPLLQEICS
Chain of Luciferin 4-monooxygenase (Photinus pyralis) (P08659 whole entry, looked up): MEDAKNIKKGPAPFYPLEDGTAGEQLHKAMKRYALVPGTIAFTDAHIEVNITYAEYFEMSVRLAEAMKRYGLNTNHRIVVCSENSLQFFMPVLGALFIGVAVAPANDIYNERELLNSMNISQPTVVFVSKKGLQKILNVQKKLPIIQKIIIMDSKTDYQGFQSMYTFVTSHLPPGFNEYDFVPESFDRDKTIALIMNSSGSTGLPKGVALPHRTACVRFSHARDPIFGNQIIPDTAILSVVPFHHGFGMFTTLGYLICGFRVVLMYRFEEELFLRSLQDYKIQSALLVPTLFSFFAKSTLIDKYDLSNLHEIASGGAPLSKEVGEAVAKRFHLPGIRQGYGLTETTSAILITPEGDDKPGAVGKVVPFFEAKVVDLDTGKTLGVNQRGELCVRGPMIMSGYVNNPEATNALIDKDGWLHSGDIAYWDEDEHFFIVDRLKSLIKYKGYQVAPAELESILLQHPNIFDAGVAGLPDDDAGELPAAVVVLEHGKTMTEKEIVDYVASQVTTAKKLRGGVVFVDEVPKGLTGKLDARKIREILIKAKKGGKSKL
Chain of Thyrotropin receptor (Homo sapiens) (P16473 whole entry, looked up): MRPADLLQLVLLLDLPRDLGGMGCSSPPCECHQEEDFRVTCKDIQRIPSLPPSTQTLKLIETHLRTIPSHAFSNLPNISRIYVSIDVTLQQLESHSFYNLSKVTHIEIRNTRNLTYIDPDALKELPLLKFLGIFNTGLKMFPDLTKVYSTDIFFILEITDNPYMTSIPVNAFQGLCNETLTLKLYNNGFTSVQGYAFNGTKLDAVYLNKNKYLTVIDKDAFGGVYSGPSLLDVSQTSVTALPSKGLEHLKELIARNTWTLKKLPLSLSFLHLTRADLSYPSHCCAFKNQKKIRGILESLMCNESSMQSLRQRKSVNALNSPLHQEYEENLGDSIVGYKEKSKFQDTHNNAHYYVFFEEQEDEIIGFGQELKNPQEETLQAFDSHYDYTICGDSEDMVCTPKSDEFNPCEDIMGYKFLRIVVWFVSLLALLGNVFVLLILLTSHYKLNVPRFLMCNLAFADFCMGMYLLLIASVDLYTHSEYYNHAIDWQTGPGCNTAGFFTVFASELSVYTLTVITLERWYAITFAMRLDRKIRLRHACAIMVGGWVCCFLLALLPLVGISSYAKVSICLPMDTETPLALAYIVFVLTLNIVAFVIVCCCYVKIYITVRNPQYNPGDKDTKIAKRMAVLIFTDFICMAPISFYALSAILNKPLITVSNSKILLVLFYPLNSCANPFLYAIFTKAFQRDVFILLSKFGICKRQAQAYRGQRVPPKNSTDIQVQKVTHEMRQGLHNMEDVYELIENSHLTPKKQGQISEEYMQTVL

SMILES | Potency [1] | Potency [2] | Potency [3] | Potency [4] | Potency [5] | Potency [6] | outcome [7] | Potency [8] | Potency [9] | Potency [10] | Potency [11] | Potency [12] | Potency [13] | Potency [14] | Potency [15] | Potency [16] | Potency [17] | Potency [18] | activity change, positive = activation [19]
CCOP(O)OCC | inactive | inactive | inactive | inactive | inactive | inactive | inactive | inactive | inactive | inactive | inactive |  |  |  |  |  |  |  | 
CC(C)(C)C(O)C(Oc1ccc(Cl)cc1)n1cncn1 (centres undefined) |  | inactive | inactive |  |  | inactive |  | inactive | 12.3 µM (active) | inactive | inactive | inactive | inactive | inactive |  |  |  |  | 
N#Cc1cc(I)c(O)c(I)c1 |  |  | 61.1 µM (active) |  | inactive | inactive | inactive | inactive |  | inactive | inactive |  |  | 28.4 µM (active) | 30.6 µM (active) | inactive | inactive | 24.3 µM (active) | 
O=C(Nc1ccccc1)Nc1ccnc(Cl)c1 | 48.6 µM (active) |  |  |  | inactive | inactive |  | inactive | 19.5 µM (active) | inactive | inactive |  | 61.1 µM (active) |  |  | inactive |  | 24.3 µM (active) | -55.6% (inactive)
Nc1ccc([N+](=O)[O-])cc1[N+](=O)[O-] |  |  | inactive |  | inactive | inactive | inactive | inactive |  | inactive | inactive | inactive | inactive |  |  |  |  |  | 
COP(=S)(OC)Oc1ccc([N+](=O)[O-])cc1Cl |  |  | inactive |  | inactive | inactive | inactive | inactive | inactive | inactive | inactive | 35.6 µM (active) |  | inactive |  | inactive | inactive |  | -29.5% (inactive)
COc1nn(C(=O)NS(=O)(=O)c2ccccc2OC(F)(F)F)c(=O)n1C | inactive | inactive | inactive | inactive | inactive | inactive | inactive | inactive | inactive | 31.7 µM (active) | inactive |  | inactive |  | inactive | inactive |  | inactive | 1.4% (inactive)
Oc1ccc(Cl)c(Cl)c1Cl | inactive | inactive | inactive | inactive |  | inactive | inactive | inactive |  |  | inactive |  |  |  |  |  | inactive |  | 
CS/C(C)=N/OC(=O)N(C)SN(C)C(=O)O/N=C(\C)SC |  |  |  | inactive |  | inactive | inactive |  | 49 µM (active) |  |  | 31.7 µM (active) |  |  |  | inactive |  |  | 
CCOP(=S)(OCC)SCSCC | inactive | inactive |  |  | inactive | inactive |  | inactive | inactive | inactive | inactive |  | inactive | inactive |  |  |  |  | 
CC[C@H]1C[C@H]2[C@@H]3CCC4=CC(=O)CC[C@@H]4[C@H]3CC[C@]2(C)[C@H]1O | inactive | inactive | inactive |  | inactive |  |  | inactive |  | inactive | inactive |  | inactive | inactive |  | inactive |  | 29.8 µM (active) | -38.2% [at 42.5 µM] (inactive)
CO/C=C(/C(=O)OC)c1ccccc1COc1cccc(C(F)(F)F)n1 |  |  | inactive | 3.85 µM (active) | inactive | inactive | inactive | inactive | 19.5 µM (active) |  | inactive |  | inactive |  |  | inactive |  | 0.485 µM (active) | -45% (inactive)
Clc1ccc(C2(Cn3cncn3)CC(Br)CO2)c(Cl)c1 (centres undefined) |  |  | inactive |  | inactive | inactive | inactive | inactive | 27.4 µM (active) | inactive | inactive | inactive |  | 112 µM (active) | 24.2 µM (active) | inactive |  | 15.3 µM (active) | 
CC(C)N(CCC(C(N)=O)(c1ccccc1)c1ccccn1)C(C)C (centres undefined) | inactive | inactive | inactive |  | inactive | inactive |  | inactive | inactive | inactive | inactive |  | inactive | inactive |  |  |  | inactive | 2.39% [at 42.5 µM] (inactive)
Cl/C=C\Cl | inactive | inactive |  |  | inactive | inactive | inactive | inactive | inactive |  | inactive |  | inactive | inactive |  |  | inactive |  | 
ClP(Cl)(Cl)(Cl)Cl | inactive | inactive | inactive | inactive | inactive |  | inactive |  |  | inactive |  |  |  | inactive |  |  | inactive | inactive | 0.0891% (inactive)
COC(=O)C(C)N(C(=O)Cc1ccccc1)c1c(C)cccc1C (centres undefined) | inactive | inactive | inactive | 9.69 µM (active) | inactive | inactive | inactive | inactive |  | inactive | inactive |  | inactive | inactive |  |  | 27.3 µM (active) | 30.6 µM (active) | -38.3% (inactive)
c1cc2ccc3cccc4ccc(c1)c2c34 |  | inactive | inactive |  | inactive |  |  | inactive | inactive |  | inactive |  | inactive |  | inactive |  | 7.19 µM (active) | 50.9 µM (active) | 

Source: PubChem BioAssay (Tox21)
